HPGD inh = qHTS Assay for Inhibitors of HPGD (15-Hydroxyprostaglandin Dehydrogenase). 15-hydroxyprostaglandin dehydrogenase [NAD(+)] (Homo sapiens), P15428. 150,000 tested, 4.3% active. AID 894, 2007. purified HPGD, NADH fluorescence kinetic, PGE2 substrate. Potency, µM, inactives show top-dose activity change, negative = inhibition, actives largely listed as inhibitors; note: potency is the fitted concentration of half-maximal effect
Target sequence (P15428 whole entry, looked up): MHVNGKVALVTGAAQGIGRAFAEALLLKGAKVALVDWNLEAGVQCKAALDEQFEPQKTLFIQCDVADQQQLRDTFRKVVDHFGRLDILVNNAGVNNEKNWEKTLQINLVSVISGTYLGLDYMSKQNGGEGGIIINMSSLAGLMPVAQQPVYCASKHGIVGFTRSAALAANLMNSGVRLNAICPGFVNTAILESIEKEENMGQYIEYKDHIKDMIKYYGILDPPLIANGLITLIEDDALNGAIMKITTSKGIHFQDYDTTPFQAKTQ
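20 nM HPGD preincubated 15 min at room temperature with compound in 50 mM Tris-HCl pH 8, 0.01% Tween 20. Started with 1 mM NAD+ and 30 uM prostaglandin E2; NADH fluorescence (360/450 nm) read 5 times over 30-s intervals, last minus first.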
Lamin A splicing = qHTS Assay for Modulators of Lamin A Splicing; HeLa LMNA splicing GFP/RFP minigene ratio, 48 h; Potency, µM (highest dose often 46.1 µM), for inactives: at the top dose ratio change, negative = inhibition, usual class: inhibitors; 200,000 tested, 0.01% active; AID 1487, 2009; active = well fitted inhibition curve with a large enough effect in the signal ratio, with a control signal flat, not every such curve was filed as active; inconclusive = small, poorly fitted or top-dose-only effect, or effect the other way, or a change in a side signal; the % refers to the signal ratio; note: potency is the fitted concentration of half-maximal effect
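S3 HeLa cells stably expressing lamin A-EGFP splicing minigene plus DsRed2, 600 cells/well, 48 h compound exposure at 37C. Laser-scanning cytometry; analysed as GFP (500-530 nm)/RFP (575-640 nm) total intensity ratio; 0.5% DMSO vehicle.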
Luc counter = Counterscreen for Luciferase (Kinase-Glo TM) Inhibition | Potency, µM (series often up to 38.3 µM), without a hit: top-dose activity change, negative = inhibition, most hits filed as inhibitors | 200,000 tested, 0.28% active | Luciferin 4-monooxygenase (Photuris pensylvanica), Q27757 | Kinase-Glo luciferase, ATP luminescence, 8 min; active = well fitted inhibition curve with a large enough effect; inconclusive = small, poorly fitted or top-dose-only effect; note: potency is the fitted concentration of half-maximal effect; nearly all actives have a fitted effect of over 60% in size
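Compounds were added to a substrate mix at pH 7.2 (50 mM imidazole, 10 uM ATP, within the enzyme's linear range), followed by Kinase-Glo detection reagent; luminescence was measured after 8 minutes at ambient temperature.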
IMPase inh = qHTS Assay for Identifying the Cell-Membrane Permeable IMPase Inhibitors; Inositol monophosphatase 1 (Rattus norvegicus), P97697; CHO-M1 cells, IP1 accumulation, HTRF TR-FRET ratio; inhibition (IP1 accumulation), % at 46.1 µM; 120,000 tested, under 10 active; AID 901, 2007; active = well fitted curve in the direction sought with a large enough effect in the signal ratio, not every such curve was filed as active; inconclusive = small, poorly fitted or top-dose-only effect, or a change in a side signal; inactive = no such curve, though single readings can be large or run the other way; the % refers to the signal ratio;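 note: cells stimulated with carbachol in lithium chloride buffer; plate controls were DMSO basal wells for no effect and reference inhibitor wells for full effect; higher means more IMPase inhibition seen as more IP1 and lower FRET ratio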
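Elevated IP1 in lysates lowers TR-FRET signal (665/620 ratio and 620 channel reported). Cells were CHO-M1, given carbachol (50 uM as added) plus 50mM LiCl, pH 7.4, 30 min, 37C; compounds titrated up to 46 uM; AC50 by Hill equation.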
ALDH1A1 block = qHTS Assay for Inhibitors of Aldehyde Dehydrogenase 1 (ALDH1A1). 220,000 tested, 7.3% active. Purified ALDH1A1, NADH fluorescence, propionaldehyde substrate. AID 1030, 2008. Potency, µM (highest dose often 75.3 µM), without a hit: at the top dose activity, negative = inhibition, most hits filed as inhibitors. Aldehyde dehydrogenase 1A1 (Homo sapiens), P00352;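 note: potency is the fitted concentration of half-maximal effect; plate controls were no enzyme wells and a reference inhibitor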
Target sequence (P00352 whole entry, looked up): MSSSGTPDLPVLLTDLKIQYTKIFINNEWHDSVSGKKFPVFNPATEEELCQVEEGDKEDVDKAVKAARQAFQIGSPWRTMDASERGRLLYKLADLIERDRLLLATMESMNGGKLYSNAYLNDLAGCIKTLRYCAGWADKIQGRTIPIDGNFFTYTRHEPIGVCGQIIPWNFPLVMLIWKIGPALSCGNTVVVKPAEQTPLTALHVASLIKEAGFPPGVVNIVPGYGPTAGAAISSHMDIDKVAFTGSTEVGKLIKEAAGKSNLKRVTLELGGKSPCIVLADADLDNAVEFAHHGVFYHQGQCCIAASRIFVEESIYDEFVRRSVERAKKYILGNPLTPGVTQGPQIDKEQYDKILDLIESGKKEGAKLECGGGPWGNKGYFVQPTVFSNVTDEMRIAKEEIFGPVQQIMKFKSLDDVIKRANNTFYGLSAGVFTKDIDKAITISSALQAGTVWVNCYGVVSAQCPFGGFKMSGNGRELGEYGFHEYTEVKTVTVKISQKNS
PNC assembly inh = High Content Assay for Compounds that inhibit the Assembly of the Perinucleolar Compartment. PC3M PTB-GFP, PNC prevalence imaging, 16 h; active compounds read low. activity change (PNC), negative = inhibition, % at 10 µM. 140,000 tested, 3.1% active. AID 2417, 2010;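 active = readout at or below -70, meaning at least 70% loss of cells showing the perinucleolar compartment, a nuclear body marking cancer cells; inconclusive = readout between -30 and a set limit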;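 note: plate controls were DMSO wells for no effect and camptothecin positive control wells for full effect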
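Compounds are pinned in duplicate onto adhered PC3M cells stably expressing GFP-tagged PTB and incubated 16 h at 37 C. Cells are then fixed, nuclei stained with Hoechst, and PNC-positive cells counted.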
* hit, by the source's call; ? = inconclusive; . = no result given; [ ] = another dose, or the depositor's remark. Compounds with a hit are over-represented: about 10% of the library has one in this group of screens. Unless noted, calls come from the whole dose curve; as a rule, active = well fitted inhibition curve with a large enough effect (not every such curve was filed as active); inconclusive = small, poorly fitted or top-dose-only effect, or another doubt; inactive = no such curve, though single readings can be large or run the other way. Unless noted, % is set by controls: 0 for no effect and ±100 for the full control effect.

SMILES | HPGD inh | Lamin A splicing | Luc counter | IMPase inh | ALDH1A1 block | PNC assembly inh
CCOc1ccc(NC(=S)NNC(=S)Nc2cccc(C(F)(F)F)c2)cc1 | . | . | . | . | 1.3µM* | .
CC1CCN(CCC(=O)N2CCCc3c2c(=O)oc2ccc(O)cc32)CC1 | -1% | ? | -1% | 7 | 2.2µM* | -8
COc1ccc(CNC(=O)C(C)n2c(=O)cc(C)c3c(C)nn(-c4ccccc4)c32)cc1 (centres undefined) | . | 3%[46 µM] | . | . | . | .
CC1=CC(C)C2C(=O)N(c3ccccc3)NC(=O)C2C1 (centres undefined) | -13% | -2% | 1% | . | 7% | 6
CCN(CC)C(=O)Cn1cc(SCC(=O)NCc2ccco2)c2ccccc21 | . | . | 2% | . | ? | .
CN(C)c1ccc(C(=O)N2CCCC2)cc1 | . | -8%[46 µM] | -5% | . | ? | .
CC(C)N(C(=O)/C=C/c1cccc([N+](=O)[O-])c1)C(C)C | . | . | 4% | . | -12% | .
COc1ccc(-n2c(C)c(C(C)=O)c3cc(O)ccc32)cc1 | 4µM* | 1% | 8% | 2 | -9% | ?
COc1cc(/C=C/C(=O)O)ccc1OCc1ccccc1C#N | -29% | 1% | 2% | . | ? | ?
CC(C)NC(=S)NC(=O)c1ccc(Cl)cc1Cl | -12% | -19% | -2% | . | ? | -12
CCCCSc1cnn(-c2ccccc2)c(=O)c1SCCCC | -9% | ? | -1% | ? | 7% | -81*
CSc1ccccc1NC(=O)COc1ccc(Cl)cc1 | 28µM* | ? | 3% | . | -13% | -10
O=C(NCCN1CCOCC1)c1ccc2c(c1)N(Cc1ccccc1)C(=O)CS2 | -1% | 10% | 2% | 12 | -2% | 22
O=C(Nc1ccccc1)c1ccc(N2CCN(c3ccccc3)CC2)c(S(=O)(=O)N2CCOCC2)c1 | ? | -7% | 2% | 6 | ? | 10
Cc1nc(=O)c(-c2ccccc2)c(C)n1-c1cccc(C(=O)O)c1 | . | 2% | . | 3 | -6% | -101*
Cc1occc1C(=O)N1CCN(S(C)(=O)=O)CC1 | 4% | 2% | 0% | 3 | 20µM* | -5
COc1ccc(N2CSC3=C(C#N)C(c4cc(OC)ccc4OC)CC(=O)N3C2)c(OC)c1 (centres undefined) | 7.9µM* | -5% | 0% | -1 | 8.9µM* | 1
Cc1ccc(C(=O)Nc2ccc(Cc3ccncc3)cc2)cc1[N+](=O)[O-] | 1% | 3% | -2% | 14 | 5% | 13
COc1ccccc1NC(=O)CN1C(=O)c2cccc3cccc1c23 | . | . | . | 7 | . | .
COc1cccc(N2CCN(C(=O)C3CCN(S(=O)(=O)c4cccc5nonc45)CC3)CC2)c1 | . | -7%[46 µM] | . | . | . | .
Cc1ccc(N(CC(=O)NCc2ccncc2)S(C)(=O)=O)cc1Cl | . | -9% | . | 6 | ? | -84*
CCS(=O)(=O)c1ccc2oc(Nc3cc(C)cc(C)c3)nc2c1 | -27% | ? | 0% | 8 | ? | 118
CN(C)c1ccc(CNC(=O)c2cnc3sc(N4CCCCCC4)nn3c2=O)cc1 | . | -16%[46 µM] | . | . | . | .
CC#CCN1c2ccccc2[C@]23C[C@@H](C(=O)OC)N(S(=O)(=O)CCCC)C2=NC(C(=O)OC)=C(C(=O)OC)[C@H]13 | -8% | -1%[9.22 µM] | 2%[7.66 µM] | . | 3%[13.5 µM] | .
Cc1ccc(C(=O)Nc2nc3ccccc3s2)s1 | ? | ? | 13µM* | -5 | ? | 25
SMILES | HPGD inh | Lamin A splicing | Luc counter | IMPase inh | ALDH1A1 block | PNC assembly inh
Cc1noc(C)c1CSc1ccc2ccccc2n1 | -22% | -13% | -1% | 4 | -1% | -119*
CCc1nc(SCc2cccnc2)[nH]c(=O)c1C | 25µM* | 1% | 1% | 2 | 13% | ?
O=C(CSc1ccccc1F)NC(=O)NCc1ccco1 | . | ? | -2% | . | -3% | .
Cc1ccc(NC(=O)Cn2cc(S(=O)(=O)N3CCCC3)c(S(=O)(=O)N3CCCC3)c2)cc1F | . | -11%[46 µM] | . | . | . | .
COc1ccc(C)cc1NC(=O)c1cc(S(=O)(=O)N2CCc3ccccc3C2)ccc1F | . | -14%[46 µM] | . | . | . | .
COc1ccc(C(C)=O)cc1COC(=O)c1cccnc1SC | . | 12%[46 µM] | 1% | . | 10µM* | .
COc1ccc(OC)c(C2C(C(C)=O)=C(O)C(=O)N2Cc2cccnc2)c1 (centres undefined) | -12% | -4% | -1% | -3 | 28µM* | -26
Cc1cc(C)c(NC(=O)Cn2c(=O)n(-c3ccc(F)cc3)c(=O)c3c(C)c(C(=O)N(C)C)sc32)c(C)c1 | . | 11%[46 µM] | . | . | . | .
Cc1cc(C)cc(N(CC(=O)N2CCc3ccccc32)S(=O)(=O)c2c(C)noc2C)c1 | -14% | 1% | 8% | 3 | 8.9µM* | -6
COC(=O)c1cc(C)nc(Sc2ccccc2N)n1 | . | . | . | . | 3.5µM* | .
Clc1nnc(NN=C2CCCC2)c2ccccc12 | -14% | ? | -4% | . | 2.8µM* | 31
CC(C)(C)c1cc(C(=O)Nc2ccccc2)ccn1 | -3% | ? | -2% | -10 | 4% | -122*
Clc1ccc(Cl)c(-c2nn3c(COc4ccccc4)nnc3s2)c1 | 10µM* | 4% | 1% | 4 | 3.5µM* | -2
O=C(CN(Cc1ccccc1)S(=O)(=O)c1ccccc1)N1CCOCC1 | 0% | -10% | -2% | 1 | -2% | -101*
COc1ccc(CCNC(=O)Cn2cc(C(=O)c3ccccc3)c(=O)c3ccc(C)nc32)cc1OC | . | 8%[46 µM] | . | . | . | .
CCc1ccccc1NC(=O)CN1C(=O)CCc2cc(S(=O)(=O)N3CCCCC3)ccc21 | . | 17%[46 µM] | . | . | . | .
COc1ccc(C=O)cc1OS(=O)(=O)c1ccccc1[N+](=O)[O-] | 20µM* | 2% | 2% | . | -7% | ?
N/C(=N\OC(=O)c1ccc(Cl)cc1Cl)c1ccccn1 | . | 8%[46 µM] | 11µM* | . | -2% | .
